TGFb inhibitor – qHTS for Inhibitors of TGF-b; HepG2 CAGA-GFP TGF-b/SMAD3 reporter, GFP fluorescence, 18 h; TGF-beta stimulated, 500 pg/mL final; Potency, µM (doses to about 46.1 µM), for the others: top-dose activity, negative = inhibition, usual class: inhibitors; 1.2% of 410,000 active; note: % is set by controls: 0 for no effect and ±100 for the full control effect; nearly all actives have a fitted effect of over 65% in size
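Inhibition of TGF-beta-driven CAGA-GFP reporter expression in HEPG2 cells is measured by cellular GFP fluorescence after 18 h stimulation with 500 pg/mL recombinant TGF-beta in 1% FBS medium at 37 degrees C.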
ATXN2 expr inh – Primary qHTS for Inhibitors of ATXN expression; HEK-293 ATXN2-luciferase reporter, luminescence, 24 h; Potency, µM (titrated, usually from 57 µM), for inactives: at the highest dose activity change, negative = inhibition, actives largely listed as inhibitors; 0.72% of 360,000 active; AID 1745845, 2022; note: % is set by controls: 0 for no effect and ±100 for the full control effect; nearly all actives have a fitted effect of over 55% in size
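ATXN2-luciferase reporter cells (luciferase flanked by upstream and downstream ATXN2 gene portions) were treated 24 h at 37 °C with compounds at up to 57 uM. SteadyGlo luminescence gave expression; GF-AFC fluorescence gave viability.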
VP16 counter – VP16 counterscreen qHTS for inhibitors of ROR gamma transcriptional activity; Drosophila S2 Gal4-VP16 UAS-luciferase, luminescence, 20 h; 3.5% of 310,000 active; Potency, µM (doses to about 53.6 µM), for the others: at the top dose activity, negative = inhibition, usual class: inhibitors;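 note: Gal4-VP16 expression switched on by copper sulfate through the metallothionein promoter; % is set by controls: 0 for no effect and ±100 for the full control effect; nearly all actives have a fitted effect of over 50% in size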
S2 tox – Viability Counterscreen for Primary qHTS for Inhibitors of ATXN expression. Potency, µM (highest dose often 56.7 µM), hits mostly cytotoxic. AID 651635, 2014. S2 cells (HEK-293 line with an ATXN2-luciferase reporter) viability, CellTiter-Fluor protease fluorescence, 24 h. 0.49% of 400,000 active; note: nearly all actives have a fitted effect of over 40% in size
RORgamma inh – qHTS for inhibitors of ROR gamma transcriptional activity. Nuclear receptor ROR-gamma (Mus musculus), P51450. Drosophila S2 Gal4-RORgamma UAS-luciferase reporter, 20 h. Potency, µM (titrated, usually from 53.6 µM), without a hit: at the highest dose activity change, negative = inhibition, usual class: inhibitors. 5.4% of 310,000 active. AID 2551, 2010; note: % is set by controls: 0 for no effect and ±100 for the full control effect; nearly all actives have a fitted effect of over 60% in size
Target sequence (P51450 whole entry, looked up, the tested form may be a part): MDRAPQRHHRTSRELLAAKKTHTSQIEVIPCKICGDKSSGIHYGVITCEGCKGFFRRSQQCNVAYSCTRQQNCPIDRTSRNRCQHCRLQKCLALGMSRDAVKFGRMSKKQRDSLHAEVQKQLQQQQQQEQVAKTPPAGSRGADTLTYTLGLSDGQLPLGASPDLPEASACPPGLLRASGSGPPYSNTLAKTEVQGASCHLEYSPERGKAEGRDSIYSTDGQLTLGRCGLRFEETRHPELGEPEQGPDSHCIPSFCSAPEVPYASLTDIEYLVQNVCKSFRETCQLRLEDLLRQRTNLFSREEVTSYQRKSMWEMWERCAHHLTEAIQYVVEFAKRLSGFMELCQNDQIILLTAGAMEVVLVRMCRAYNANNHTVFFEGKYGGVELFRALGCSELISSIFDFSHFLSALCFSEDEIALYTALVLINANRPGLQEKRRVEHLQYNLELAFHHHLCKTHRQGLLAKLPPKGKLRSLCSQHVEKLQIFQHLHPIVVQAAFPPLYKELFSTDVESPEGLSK
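Drosophila S2 cells stably expressing Gal4-DBD/mouse RORγ fusion under metallothionein promoter plus UAS-luciferase; compound 1 h, then 700 uM CuSO4 induction for 20 h at ambient temperature; inhibition read as reduced luminescence.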
HepG2 tox – qHTS for Inhibitors of TGF-b: Cytotox Counterscreen; HepG2 CAGA-GFP viability, ATP luminescence, 18 h; Potency, µM (top dose mostly 46.1 µM), for the others: top-dose activity change, negative = cytotoxicity, actives largely listed as cytotoxic; 0.76% of 410,000 active
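HepG2 CAGA-GFP cells (1000/well, DMEM with 1% FBS) received compound, then TGF-beta at 500 pg/mL final, and were incubated 18 hours at 37 degrees C. Viability was read by CellTiter-Glo luminescence. Media-only wells were set as complete cell-killing and DMSO as no toxicity.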
Active calls of the source: *; ! = not confirmed by another sample. This is a sample that favours compounds with a hit; in the whole collection about 6.1% have one here. Calls come from the whole dose curve; as a rule, active = well fitted curve in the direction sought with a large enough effect; inconclusive = small, poorly fitted or top-dose-only effect, or another doubt; inactive = no such curve, though single readings can be large; an effect the other way counts as inactive or inconclusive. Potency is the fitted concentration of half-maximal effect.

What do the screens show for `CCOC(=O)c1c(C)[nH]c(C)c1S(=O)(=O)N1CCCC(C(=O)Nc2ccc(C)c(N(C)C)c2)C1` (centres undefined)?
TGFb inhibitor: inconclusive; ATXN2 expr inh: 7%; S2 tox: inactive; HepG2 tox: -22%

How did O=C(NCCc1cccs1)c1ccc(Cl)c(Cl)c1 do in these assays?
TGFb inhibitor: -5%; ATXN2 expr inh: 50%; VP16 counter: 8%; S2 tox: inactive; RORgamma inh: 29%; HepG2 tox: -7%

Results for Cc1cccc(NC(=O)CSc2nccn2Cc2ccc(F)cc2)c1C ?
TGFb inhibitor: -27%; HepG2 tox: -3%

What do the screens show for `CC(C)(C)c1nc(Sc2ccc([N+](=O)[O-])cn2)n[nH]1`?
TGFb inhibitor: -11%; ATXN2 expr inh: -11%; VP16 counter: -17%; S2 tox: inactive; RORgamma inh: -9%; HepG2 tox: -17%

What do the screens show for `CCOc1cc(/C=C2\SC(=N)N(c3nonc3N)C2=O)ccc1OCCN1CCOCC1`?
TGFb inhibitor: -9%; VP16 counter: inconclusive; S2 tox: inconclusive; RORgamma inh: 3.2µM*; HepG2 tox: 1%

Results for C/C(=N\NC(=O)c1ccc(Br)cc1)C1C(=O)c2ccccc2C1=O ?
TGFb inhibitor: inconclusive; ATXN2 expr inh: -31%; VP16 counter: 3.5µM*; RORgamma inh: 4µM*; HepG2 tox: -79%

How did CCCCn1c(=S)[nH]c2c(=O)n(C)c(=O)n(C)c21 do in these assays?
TGFb inhibitor: -3%; S2 tox: inactive; HepG2 tox: -52%

Results for COc1cccc(/C=N/NC(=S)NCCc2ccccc2)c1 ?
TGFb inhibitor: 25µM*; ATXN2 expr inh: -17%; VP16 counter: inconclusive; S2 tox: inactive; RORgamma inh: 16µM*; HepG2 tox: -11%

How did COc1c(O)cc2oc3cc(O)c(CC=C(C)C)c(O)c3c(=O)c2c1CC=C(C)C do in these assays?
VP16 counter: 25µM*!; RORgamma inh: inconclusive

What do the screens show for `Cc1cccc(C)c1NC(=S)N1CCCN(Cc2ccc(F)cc2)C1`?
TGFb inhibitor: -12%; ATXN2 expr inh: -15%; VP16 counter: 23%; S2 tox: inactive; RORgamma inh: 14µM*; HepG2 tox: -2%

Results for COc1ccccc1-c1ccnc(-n2ncc(C(=O)N(C)CCc3ccccn3)c2C)n1 ?
S2 tox: inactive

Results for CCC(CC)C(=O)Nc1ccc2nc(SCC(=O)N3CCOCC3)sc2c1 ?
TGFb inhibitor: 0%; HepG2 tox: -2%

Results for COc1ccc(Cc2nnc(SCC(=O)Nc3nc(C)cs3)o2)cc1 ?
TGFb inhibitor: inconclusive; ATXN2 expr inh: 13%; VP16 counter: -4%; S2 tox: inactive; RORgamma inh: 35µM*; HepG2 tox: -4%

What do the screens show for `CCN(CC)c1ccc(NC(=O)Nc2cccc(C(C)=O)c2)cc1`?
TGFb inhibitor: 21%; ATXN2 expr inh: 45%; VP16 counter: inconclusive; S2 tox: inactive; RORgamma inh: 7.9µM*; HepG2 tox: -32%

How did CC1CN(C(=S)NC(=O)c2ccc(Cl)cc2)CC(C)O1 (centres undefined) do in these assays?
TGFb inhibitor: -30%; ATXN2 expr inh: 1%; VP16 counter: 0.79µM*; S2 tox: inactive; RORgamma inh: 1.6µM*; HepG2 tox: -14%

What do the screens show for `Cc1ccc(NC(c2ccc(Cl)cc2)c2nnc(-c3cccc(F)c3)o2)cc1C` (centres undefined)?
TGFb inhibitor: -12%; ATXN2 expr inh: 11%; S2 tox: inactive; HepG2 tox: 0%

What do the screens show for `COc1ccc(CCNC(=O)c2ccc(Cn3c(=O)c4ccccc4n(Cc4cccc(F)c4)c3=O)cc2)cc1OC`?
TGFb inhibitor: inconclusive; ATXN2 expr inh: inconclusive; S2 tox: 28µM*; HepG2 tox: -8%

What do the screens show for `Cn1cccc1C(=O)NC(=O)COC(=O)c1ccc(S(C)(=O)=O)c([N+](=O)[O-])c1`?
TGFb inhibitor: inconclusive; ATXN2 expr inh: inconclusive; S2 tox: inconclusive; HepG2 tox: -108%

How did CCOC(=O)N1CCC(N(CCN(C)C)C(=S)Nc2ccc(Oc3ccccc3)cc2)CC1 do in these assays?
TGFb inhibitor: 1%; ATXN2 expr inh: -21%; VP16 counter: -16%; S2 tox: inconclusive; RORgamma inh: 11µM*; HepG2 tox: -12%

Results for CC(=O)N1CCC2(CC1)OC(=O)C(C)=C2C(=O)NCc1ccc(Cl)cc1 ?
TGFb inhibitor: -15%; HepG2 tox: -7%

What do the screens show for `CCc1ccc(NC(=O)CCn2nc(-c3ccccc3OC)c3c(C)cc(C)nc32)cc1`?
TGFb inhibitor: inconclusive; ATXN2 expr inh: inconclusive; S2 tox: inactive; HepG2 tox: -64%

Results for CCCN(C(=O)c1c(C)oc2ncnc(N3CCOCC3)c12)c1ccc(Cl)c(Cl)c1 ?
TGFb inhibitor: 115%; ATXN2 expr inh: 14%; S2 tox: inactive; HepG2 tox: 4%

Results for Cc1cc(C)n(-c2ccc(C(=O)Nc3ccc(C)c(S(=O)(=O)N(C)C)c3)cc2)n1 ?
TGFb inhibitor: -9%; ATXN2 expr inh: -14%; VP16 counter: 18µM*; S2 tox: inactive; RORgamma inh: -34%; HepG2 tox: -11%

What do the screens show for `CCOC(=O)N1C(=O)[C@](c2ccc(Cl)cc2)(C(C)C)N1C(=O)OCC`?
TGFb inhibitor: inconclusive; ATXN2 expr inh: inconclusive; VP16 counter: -16%; S2 tox: inconclusive; RORgamma inh: -37%; HepG2 tox: 10µM*

Results for CCCCCCCc1ccc(C2NC(=S)NC3=C2C(=O)c2ccccc23)cc1 (centres undefined) ?
TGFb inhibitor: -16%; ATXN2 expr inh: -22%; VP16 counter: inconclusive; S2 tox: inactive; RORgamma inh: 5.6µM*; HepG2 tox: -6%

Results for O=C1N/C(=N\N=C\c2cccs2)SC1Cc1cccc(Cl)c1 (centres undefined) ?
TGFb inhibitor: inconclusive; ATXN2 expr inh: -29%; VP16 counter: 0.71µM*; S2 tox: inconclusive; RORgamma inh: 0.5µM*; HepG2 tox: -15%

How did N/C(=N\OC(=O)c1cccc(F)c1)c1ccccn1 do in these assays?
TGFb inhibitor: 18%; VP16 counter: inconclusive; S2 tox: inactive; RORgamma inh: inconclusive; HepG2 tox: -44%

Results for CS/C(Nc1cc(Cl)ccc1Cl)=C(/C#N)C(=O)c1ccco1 ?
TGFb inhibitor: -9%; ATXN2 expr inh: -18%; VP16 counter: 14µM*; S2 tox: inactive; RORgamma inh: 10µM*; HepG2 tox: -13%

Compound activity as filed in PubChem.
